# Assays:
# Experiment in all cases: DAPPL (digital affinity profiling via proximity ligation, sequencing); 10 mM Tris-HCl pH 7.5, 50 mM NaCl, 1 mM DTT, 4% glycerol, room temperature, 30 min; GST-TFs on glutathione beads, 16-mer random dsDNA library, 0.1% formaldehyde crosslink after washing; high values mean tight binding
# FEV = target: T1, FEV (Homo sapiens, UniProt Q99581 1-238); conditions: protein: recombinant; tags: N-terminal GST; dsDNA, one strand shown
# T1 sequence: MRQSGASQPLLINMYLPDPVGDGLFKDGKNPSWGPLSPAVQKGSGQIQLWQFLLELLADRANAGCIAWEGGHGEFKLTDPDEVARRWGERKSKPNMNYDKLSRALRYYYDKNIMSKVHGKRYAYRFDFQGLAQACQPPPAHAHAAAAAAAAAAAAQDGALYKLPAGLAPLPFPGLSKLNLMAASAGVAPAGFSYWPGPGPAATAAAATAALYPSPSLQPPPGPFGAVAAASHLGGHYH
# Method in brief: (§1)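 Binding signal is each hexamer's read frequency for a factor divided by its frequency in the tag-only sample. The factors were GST-fused human transcription factors from yeast, captured on glutathione beads, DNA-barcoded and pooled with that sample. Pools were incubated with 200 nmole of a random double-stranded 16-mer DNA library in Tris/NaCl/DTT/glycerol buffer at room temperature for 30 min, then washed, crosslinked with 0.1% formaldehyde, proximity-ligated with BsaI/T4 ligase (1 h, 37 °C), PCR-amplified and sequenced on an Illumina NextSeq500.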
# ETV5 = ETV5 (Homo sapiens, UniProt P41161 1-510); conditions: protein: recombinant; tags: N-terminal GST; dsDNA, one strand shown
# Method in brief: as §1
# HSF1 = HSF1 (Homo sapiens, UniProt Q00613 1-529); conditions: protein: recombinant; tags: N-terminal GST; chain copies: 3; dsDNA, one strand shown
# Method in brief: as §1
# SPIC = target: T2, SPIC (Homo sapiens, UniProt Q8N5J4 1-248); conditions: protein: recombinant; tags: N-terminal GST; dsDNA, one strand shown
# T2 sequence: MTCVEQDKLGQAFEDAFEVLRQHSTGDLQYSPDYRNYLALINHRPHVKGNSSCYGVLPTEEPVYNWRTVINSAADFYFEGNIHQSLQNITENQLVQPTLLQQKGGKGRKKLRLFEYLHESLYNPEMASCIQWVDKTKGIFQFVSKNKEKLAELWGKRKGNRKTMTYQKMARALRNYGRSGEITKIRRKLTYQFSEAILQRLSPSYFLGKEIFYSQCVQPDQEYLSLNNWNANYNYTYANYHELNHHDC
# Method in brief: as §1
# ELF4 = ELF4 (Homo sapiens, UniProt Q99607 1-663); conditions: protein: recombinant; tags: N-terminal GST; dsDNA, one strand shown
# Method in brief: as §1
# ELK4 = target: T3, ELK4 (Homo sapiens, UniProt P28324-2 1-405); conditions: protein: recombinant; tags: N-terminal GST; dsDNA, one strand shown
# T3 sequence: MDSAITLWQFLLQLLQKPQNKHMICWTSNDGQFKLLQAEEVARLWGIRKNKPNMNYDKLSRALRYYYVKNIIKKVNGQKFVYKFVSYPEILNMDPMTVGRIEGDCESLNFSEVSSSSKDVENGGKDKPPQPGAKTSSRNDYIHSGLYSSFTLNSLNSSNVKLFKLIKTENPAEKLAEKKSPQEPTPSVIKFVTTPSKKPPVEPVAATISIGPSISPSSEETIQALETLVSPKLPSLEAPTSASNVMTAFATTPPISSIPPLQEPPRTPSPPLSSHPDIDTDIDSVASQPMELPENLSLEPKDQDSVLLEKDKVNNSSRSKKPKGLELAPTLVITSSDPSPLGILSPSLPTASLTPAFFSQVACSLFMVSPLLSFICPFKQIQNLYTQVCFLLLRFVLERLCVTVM
# Method in brief: as §1
# ETV2 = target: T4, ETV2 (Homo sapiens, UniProt O00321 1-342); conditions: protein: recombinant; tags: N-terminal GST; dsDNA, one strand shown
# T4 sequence: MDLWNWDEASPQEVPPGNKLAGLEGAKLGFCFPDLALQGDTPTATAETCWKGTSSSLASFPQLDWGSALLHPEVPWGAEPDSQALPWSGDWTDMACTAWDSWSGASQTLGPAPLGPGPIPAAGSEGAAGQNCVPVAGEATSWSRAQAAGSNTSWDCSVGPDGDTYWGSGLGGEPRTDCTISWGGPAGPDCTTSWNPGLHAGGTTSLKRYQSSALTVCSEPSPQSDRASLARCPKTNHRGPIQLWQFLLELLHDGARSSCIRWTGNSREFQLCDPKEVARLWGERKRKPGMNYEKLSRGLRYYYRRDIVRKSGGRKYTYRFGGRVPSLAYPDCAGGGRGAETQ
# Method in brief: as §1
# ELF3 = target: T5, ELF3 (Homo sapiens, UniProt P78545 1-371); conditions: protein: recombinant; tags: N-terminal GST; dsDNA, one strand shown
# T5 sequence: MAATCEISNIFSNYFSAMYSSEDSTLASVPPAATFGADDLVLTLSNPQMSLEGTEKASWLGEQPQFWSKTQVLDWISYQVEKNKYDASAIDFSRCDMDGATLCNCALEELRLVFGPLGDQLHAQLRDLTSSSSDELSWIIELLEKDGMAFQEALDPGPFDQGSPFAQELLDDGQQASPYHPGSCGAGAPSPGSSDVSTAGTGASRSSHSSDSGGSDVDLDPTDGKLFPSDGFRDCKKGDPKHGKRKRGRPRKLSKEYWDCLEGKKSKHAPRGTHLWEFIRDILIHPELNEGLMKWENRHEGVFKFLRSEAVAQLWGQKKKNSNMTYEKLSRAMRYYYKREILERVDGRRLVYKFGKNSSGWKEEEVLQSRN
# Method in brief: as §1
# CRX = CRX (Homo sapiens, UniProt O43186 1-299); conditions: protein: recombinant; tags: N-terminal GST; dsDNA, one strand shown
# Method in brief: as §1
# ETV1 = ETV1 (Homo sapiens, UniProt P50549 1-477); conditions: protein: recombinant; tags: N-terminal GST; dsDNA, one strand shown
# Method in brief: as §1
# ERF = target: T6, ERF (Homo sapiens, UniProt P50548 1-548); conditions: protein: recombinant; tags: N-terminal GST; dsDNA, one strand shown
# T6 sequence: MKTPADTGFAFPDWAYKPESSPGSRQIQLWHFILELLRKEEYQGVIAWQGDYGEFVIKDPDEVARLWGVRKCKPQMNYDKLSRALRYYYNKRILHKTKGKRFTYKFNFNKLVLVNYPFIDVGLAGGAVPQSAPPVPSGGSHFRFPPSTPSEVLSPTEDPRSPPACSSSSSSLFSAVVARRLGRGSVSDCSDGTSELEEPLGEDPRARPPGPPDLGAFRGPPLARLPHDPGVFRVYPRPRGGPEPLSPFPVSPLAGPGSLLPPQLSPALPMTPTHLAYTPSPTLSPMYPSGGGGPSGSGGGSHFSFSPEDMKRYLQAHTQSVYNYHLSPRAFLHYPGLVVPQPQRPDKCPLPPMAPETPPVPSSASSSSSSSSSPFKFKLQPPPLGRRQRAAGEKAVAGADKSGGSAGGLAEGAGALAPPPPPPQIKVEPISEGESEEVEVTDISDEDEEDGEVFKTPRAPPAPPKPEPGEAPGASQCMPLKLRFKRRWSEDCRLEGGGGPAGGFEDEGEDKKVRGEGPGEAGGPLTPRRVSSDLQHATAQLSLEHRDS
# Method in brief: as §1
# ETV3L = target: T7, ETV3L (Homo sapiens, UniProt Q6ZN32 1-361); conditions: protein: recombinant; tags: N-terminal GST; dsDNA, one strand shown
# T7 sequence: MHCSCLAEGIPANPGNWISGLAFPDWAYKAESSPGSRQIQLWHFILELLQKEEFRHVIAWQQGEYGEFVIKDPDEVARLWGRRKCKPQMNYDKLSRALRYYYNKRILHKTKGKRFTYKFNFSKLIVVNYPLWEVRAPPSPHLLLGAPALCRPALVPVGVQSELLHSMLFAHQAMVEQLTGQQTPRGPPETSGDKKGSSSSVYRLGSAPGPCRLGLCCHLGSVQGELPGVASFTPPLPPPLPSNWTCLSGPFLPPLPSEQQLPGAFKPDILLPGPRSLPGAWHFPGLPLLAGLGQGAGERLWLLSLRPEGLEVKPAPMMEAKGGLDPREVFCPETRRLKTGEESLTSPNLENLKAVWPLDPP
# Method in brief: as §1
# ETS2 = target: T8, ETS2 (Homo sapiens, UniProt P15036 1-469); conditions: protein: recombinant; tags: N-terminal GST; dsDNA, one strand shown
# T8 sequence: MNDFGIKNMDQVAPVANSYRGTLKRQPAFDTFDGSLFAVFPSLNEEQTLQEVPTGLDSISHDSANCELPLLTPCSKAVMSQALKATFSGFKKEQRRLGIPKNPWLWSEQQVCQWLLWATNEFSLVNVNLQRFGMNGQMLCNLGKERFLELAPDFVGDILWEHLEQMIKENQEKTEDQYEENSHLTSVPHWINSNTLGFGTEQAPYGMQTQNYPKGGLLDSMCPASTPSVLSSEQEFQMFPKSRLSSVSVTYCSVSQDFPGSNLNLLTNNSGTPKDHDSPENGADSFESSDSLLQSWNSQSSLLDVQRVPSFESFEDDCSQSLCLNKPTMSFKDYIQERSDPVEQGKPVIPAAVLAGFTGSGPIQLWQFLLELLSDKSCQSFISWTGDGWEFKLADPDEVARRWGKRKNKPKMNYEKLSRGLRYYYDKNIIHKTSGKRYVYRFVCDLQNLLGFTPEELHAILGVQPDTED
# Method in brief: as §1
# SPDEF = target: T9, SPDEF (Homo sapiens, UniProt O95238 1-335); conditions: protein: recombinant; tags: N-terminal GST; dsDNA, one strand shown
# T9 sequence: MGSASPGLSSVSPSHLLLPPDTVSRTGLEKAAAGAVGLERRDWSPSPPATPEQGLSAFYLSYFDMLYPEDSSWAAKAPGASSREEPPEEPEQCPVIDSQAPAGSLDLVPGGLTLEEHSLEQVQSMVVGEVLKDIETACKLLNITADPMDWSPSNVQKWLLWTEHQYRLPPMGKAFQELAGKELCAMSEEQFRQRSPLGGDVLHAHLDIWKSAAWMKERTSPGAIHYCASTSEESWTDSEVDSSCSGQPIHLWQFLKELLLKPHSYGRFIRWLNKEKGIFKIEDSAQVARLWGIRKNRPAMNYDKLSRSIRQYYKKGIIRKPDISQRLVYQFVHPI
# Method in brief: as §1
# ETV7 = target: T10, ETV7 (Homo sapiens, UniProt Q9Y603 1-341); conditions: protein: recombinant; tags: N-terminal GST; dsDNA, one strand shown
# T10 sequence: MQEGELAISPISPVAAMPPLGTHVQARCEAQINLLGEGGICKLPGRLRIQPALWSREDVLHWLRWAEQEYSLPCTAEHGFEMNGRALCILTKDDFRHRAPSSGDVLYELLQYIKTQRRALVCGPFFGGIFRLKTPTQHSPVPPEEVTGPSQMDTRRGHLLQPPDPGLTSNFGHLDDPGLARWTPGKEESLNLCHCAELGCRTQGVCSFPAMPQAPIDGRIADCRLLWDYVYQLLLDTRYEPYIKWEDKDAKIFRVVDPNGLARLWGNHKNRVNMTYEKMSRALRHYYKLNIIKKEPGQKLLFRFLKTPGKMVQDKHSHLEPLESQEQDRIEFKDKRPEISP
# Method in brief: as §1
# ELF5 = target: T11, ELF5 (Homo sapiens, UniProt Q9UKW6-2 1-255); conditions: protein: recombinant; tags: N-terminal GST; dsDNA, one strand shown
# T11 sequence: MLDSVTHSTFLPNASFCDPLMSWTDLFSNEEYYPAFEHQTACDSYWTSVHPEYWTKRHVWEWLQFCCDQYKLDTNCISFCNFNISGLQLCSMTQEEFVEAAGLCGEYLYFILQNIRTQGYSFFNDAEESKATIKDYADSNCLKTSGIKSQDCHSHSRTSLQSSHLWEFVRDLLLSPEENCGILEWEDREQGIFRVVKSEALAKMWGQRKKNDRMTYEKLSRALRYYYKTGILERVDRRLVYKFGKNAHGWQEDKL
# Method in brief: as §1
# ETV3 = target: T12, ETV3 (Homo sapiens, UniProt P41162-2 1-143); conditions: protein: recombinant; tags: N-terminal GST; dsDNA, one strand shown
# T12 sequence: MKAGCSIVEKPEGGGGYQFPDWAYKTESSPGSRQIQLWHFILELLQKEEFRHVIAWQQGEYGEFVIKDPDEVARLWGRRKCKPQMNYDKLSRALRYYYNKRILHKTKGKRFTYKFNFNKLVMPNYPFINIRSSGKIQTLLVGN
# Method in brief: as §1
# ETV6 = ETV6 (Homo sapiens, UniProt P41212 1-452); conditions: protein: recombinant; tags: N-terminal GST; dsDNA, one strand shown
# Method in brief: as §1
# Sequence of ETV6 (P41212 whole entry): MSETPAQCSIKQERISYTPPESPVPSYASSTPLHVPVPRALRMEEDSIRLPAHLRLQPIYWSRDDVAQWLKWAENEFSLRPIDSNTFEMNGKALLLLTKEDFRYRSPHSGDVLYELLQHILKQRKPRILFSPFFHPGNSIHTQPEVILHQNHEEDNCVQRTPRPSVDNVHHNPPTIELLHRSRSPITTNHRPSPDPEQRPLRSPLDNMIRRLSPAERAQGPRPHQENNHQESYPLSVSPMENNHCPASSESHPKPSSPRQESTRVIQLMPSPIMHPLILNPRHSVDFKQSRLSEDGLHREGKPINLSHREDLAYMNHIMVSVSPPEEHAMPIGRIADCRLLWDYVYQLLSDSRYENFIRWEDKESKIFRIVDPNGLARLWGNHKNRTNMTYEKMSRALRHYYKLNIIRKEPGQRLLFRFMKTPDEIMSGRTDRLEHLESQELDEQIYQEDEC
# Sequence of ETV1 (P50549 whole entry): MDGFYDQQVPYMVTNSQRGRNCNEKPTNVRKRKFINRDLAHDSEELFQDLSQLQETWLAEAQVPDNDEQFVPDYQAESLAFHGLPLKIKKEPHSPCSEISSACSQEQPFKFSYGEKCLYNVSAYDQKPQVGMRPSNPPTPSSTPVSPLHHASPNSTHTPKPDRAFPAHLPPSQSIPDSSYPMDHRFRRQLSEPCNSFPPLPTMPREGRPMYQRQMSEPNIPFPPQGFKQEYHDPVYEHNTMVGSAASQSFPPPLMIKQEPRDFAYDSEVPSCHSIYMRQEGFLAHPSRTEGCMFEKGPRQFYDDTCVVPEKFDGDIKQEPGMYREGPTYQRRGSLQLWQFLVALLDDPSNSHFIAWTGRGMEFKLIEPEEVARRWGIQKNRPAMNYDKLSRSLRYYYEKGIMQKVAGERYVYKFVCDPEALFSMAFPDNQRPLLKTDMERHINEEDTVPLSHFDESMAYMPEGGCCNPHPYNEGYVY
# Sequence of CRX (O43186 whole entry): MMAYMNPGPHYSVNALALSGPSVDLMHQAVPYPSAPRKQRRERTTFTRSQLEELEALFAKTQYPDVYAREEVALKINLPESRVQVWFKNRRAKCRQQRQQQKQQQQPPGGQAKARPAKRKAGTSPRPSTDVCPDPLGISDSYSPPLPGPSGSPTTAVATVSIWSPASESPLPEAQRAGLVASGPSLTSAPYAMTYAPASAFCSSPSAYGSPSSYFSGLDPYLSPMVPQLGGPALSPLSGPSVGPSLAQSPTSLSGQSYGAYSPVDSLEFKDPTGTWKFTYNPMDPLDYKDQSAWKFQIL
# Sequence of ETV5 (P41161 whole entry): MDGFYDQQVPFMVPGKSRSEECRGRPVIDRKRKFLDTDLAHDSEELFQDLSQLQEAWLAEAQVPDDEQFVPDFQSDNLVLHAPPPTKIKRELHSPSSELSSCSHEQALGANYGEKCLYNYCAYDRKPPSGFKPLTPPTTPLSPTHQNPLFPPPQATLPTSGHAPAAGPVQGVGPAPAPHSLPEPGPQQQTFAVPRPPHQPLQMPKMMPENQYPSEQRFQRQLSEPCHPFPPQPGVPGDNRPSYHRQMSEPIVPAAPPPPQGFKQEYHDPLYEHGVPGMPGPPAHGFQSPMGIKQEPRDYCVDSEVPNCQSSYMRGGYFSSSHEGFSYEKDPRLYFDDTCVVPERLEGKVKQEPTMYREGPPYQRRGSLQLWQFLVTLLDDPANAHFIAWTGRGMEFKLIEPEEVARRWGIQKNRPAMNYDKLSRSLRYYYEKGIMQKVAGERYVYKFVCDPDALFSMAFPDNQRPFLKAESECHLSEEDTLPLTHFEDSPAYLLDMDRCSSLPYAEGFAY
# Sequence of HSF1 (Q00613 whole entry): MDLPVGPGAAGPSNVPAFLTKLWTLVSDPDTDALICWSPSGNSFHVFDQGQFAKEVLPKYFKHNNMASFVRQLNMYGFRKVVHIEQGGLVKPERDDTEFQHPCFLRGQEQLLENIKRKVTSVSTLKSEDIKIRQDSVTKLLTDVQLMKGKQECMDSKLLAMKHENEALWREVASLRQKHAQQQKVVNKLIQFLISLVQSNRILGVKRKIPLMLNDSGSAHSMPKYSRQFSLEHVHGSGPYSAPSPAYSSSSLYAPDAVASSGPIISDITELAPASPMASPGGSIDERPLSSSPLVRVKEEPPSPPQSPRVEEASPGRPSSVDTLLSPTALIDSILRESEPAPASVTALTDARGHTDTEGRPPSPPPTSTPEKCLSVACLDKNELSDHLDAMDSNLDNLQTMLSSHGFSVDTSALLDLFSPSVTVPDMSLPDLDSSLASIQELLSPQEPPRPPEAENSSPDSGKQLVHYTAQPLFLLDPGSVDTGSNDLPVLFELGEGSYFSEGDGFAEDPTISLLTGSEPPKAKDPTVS
# Sequence of ELF4 (Q99607 whole entry): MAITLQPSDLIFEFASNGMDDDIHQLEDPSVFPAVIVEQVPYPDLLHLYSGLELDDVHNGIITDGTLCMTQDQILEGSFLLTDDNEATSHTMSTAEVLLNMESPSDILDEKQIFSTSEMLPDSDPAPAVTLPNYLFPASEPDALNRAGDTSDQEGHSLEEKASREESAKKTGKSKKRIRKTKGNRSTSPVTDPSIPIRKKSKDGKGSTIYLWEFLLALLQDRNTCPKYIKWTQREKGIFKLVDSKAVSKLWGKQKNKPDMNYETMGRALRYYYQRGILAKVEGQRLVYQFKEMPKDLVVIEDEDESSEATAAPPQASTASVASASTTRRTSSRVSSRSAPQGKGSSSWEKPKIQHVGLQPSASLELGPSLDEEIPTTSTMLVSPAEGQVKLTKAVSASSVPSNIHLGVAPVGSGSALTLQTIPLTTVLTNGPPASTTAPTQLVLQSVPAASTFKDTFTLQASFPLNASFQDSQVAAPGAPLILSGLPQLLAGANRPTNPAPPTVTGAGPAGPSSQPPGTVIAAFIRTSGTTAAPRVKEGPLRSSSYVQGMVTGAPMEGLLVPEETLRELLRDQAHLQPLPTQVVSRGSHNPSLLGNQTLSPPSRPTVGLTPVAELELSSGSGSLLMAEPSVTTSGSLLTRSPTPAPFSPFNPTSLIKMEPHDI
sequence,measurement,setting,value
CTGCGC,binding signal,FEV,"1.38 fold enrichment (6-mer frequency, TF over GST control)"
same,binding signal,ETV5,"1.34 fold enrichment (6-mer frequency, TF over GST control)"
same,binding signal,HSF1,"1.1 fold enrichment (6-mer frequency, TF over GST control)"
same,binding signal,SPIC,"1.22 fold enrichment (6-mer frequency, TF over GST control)"
same,binding signal,ELF4,"1.32 fold enrichment (6-mer frequency, TF over GST control)"
same,binding signal,ELK4,"1.2 fold enrichment (6-mer frequency, TF over GST control)"
same,binding signal,ETV2,"1.46 fold enrichment (6-mer frequency, TF over GST control)"
same,binding signal,ELF3,"1.27 fold enrichment (6-mer frequency, TF over GST control)"
same,binding signal,CRX,"1.11 fold enrichment (6-mer frequency, TF over GST control)"
same,binding signal,ETV1,"1.58 fold enrichment (6-mer frequency, TF over GST control)"
same,binding signal,ERF,"1.34 fold enrichment (6-mer frequency, TF over GST control)"
same,binding signal,ETV3L,"1.33 fold enrichment (6-mer frequency, TF over GST control)"
same,binding signal,ETS2,"1.46 fold enrichment (6-mer frequency, TF over GST control)"
same,binding signal,SPDEF,"1.12 fold enrichment (6-mer frequency, TF over GST control)"
same,binding signal,ETV7,"1.23 fold enrichment (6-mer frequency, TF over GST control)"
same,binding signal,ELF5,"1.26 fold enrichment (6-mer frequency, TF over GST control)"
same,binding signal,ETV3,"1.32 fold enrichment (6-mer frequency, TF over GST control)"
same,binding signal,ETV6,"1.27 fold enrichment (6-mer frequency, TF over GST control)"
